High-throughput results: PubChem BioAssay, Paczesny and Yang Labs, IUPUI and University of Michigan
ST2 inh: inhibitors of human ST2 (IL1RL1) binding to IL-33, primary screen, biochemical, AlphaLISA; Interleukin-1 receptor-like 1 (Homo sapiens), Q01638; AlphaLISA ST2-Fc/biotin-IL-33 interaction, 1 h; inhibition, % for hits at 17 µM; hit rate 2.3% among 78,000; AID 1259354, 2018; in the data active means inhibition above about 30%
Target sequence (Q01638 whole entry, looked up): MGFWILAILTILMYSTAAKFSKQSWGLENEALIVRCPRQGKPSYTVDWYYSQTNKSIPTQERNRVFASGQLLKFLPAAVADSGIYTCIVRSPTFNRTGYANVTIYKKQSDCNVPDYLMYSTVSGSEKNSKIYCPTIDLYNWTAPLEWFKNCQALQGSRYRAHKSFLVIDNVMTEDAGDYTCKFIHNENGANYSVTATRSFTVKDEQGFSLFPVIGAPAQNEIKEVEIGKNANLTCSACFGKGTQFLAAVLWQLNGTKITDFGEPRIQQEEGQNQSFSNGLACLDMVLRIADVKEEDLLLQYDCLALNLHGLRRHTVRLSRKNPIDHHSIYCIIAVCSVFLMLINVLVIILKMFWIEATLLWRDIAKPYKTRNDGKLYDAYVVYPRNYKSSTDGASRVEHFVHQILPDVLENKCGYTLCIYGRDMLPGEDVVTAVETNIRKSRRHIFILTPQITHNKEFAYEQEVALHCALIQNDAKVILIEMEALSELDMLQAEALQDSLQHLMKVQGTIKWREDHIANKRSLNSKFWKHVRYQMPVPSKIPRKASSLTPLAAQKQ
Hits are given with their value; i = inactive. This excerpt belongs to a sample that is enriched for hits.

SMILES	ST2 inh
O=c1c2ccccc2ncn1CCSc1ccc(Cl)cc1	i
CCOc1ccc(S(=O)(=O)NCCO)cc1	i
CC1(C)CC(=O)C2=C(C1)Nc1nc(SCc3ccccc3)nn1C2c1ccc(O)cc1 (stereo not drawn)	i
O=C1Nc2ccc(-c3ccccc3)cc2C(=O)N2CCN(C(=O)c3cccc(F)c3)C[C@H]12	i
O=C1NCCN(C/C=C/c2ccccc2)C1CC(=O)N1CCOCC1 (stereo not drawn)	i
O=C(N[C@H]1CCN2C(=O)c3cc(-c4ccccc4F)ccc3NC(=O)[C@@H]2C1)c1ccco1	60.0%
COc1cc(/C=C2\C(=O)N(c3ccc(Cl)c(C(=O)O)c3)N=C2C)cc([N+](=O)[O-])c1O	80%
C=C(C)CN(CC)C1CCN(C(C)=O)CC1	i
O=C(Nc1nonc1-c1nc2ccccc2[nH]1)c1ccccc1Cl	32.0%
O=C(Cn1c2ccccc2c(=O)c2ccccc21)Nc1ccccc1F	i
Cc1nc2c(ccc3nc(NC(=O)c4ccc5c(c4)OCCO5)sc32)s1	i
COc1ccccc1CC(=O)NCC1OCCc2ccccc21 (stereo not drawn)	i
CC(C)(C)S(=O)(=O)c1ccc(-c2ccccc2)cc1	i
CCCn1nccc1C(=O)N1CCNCC1C(=O)N1CCOCC1 (stereo not drawn)	i
O=C(CN1CCOCC1)N1CCN(C(=O)c2ccccc2)C1	i
O=C(CSc1nc2ccccc2o1)Nc1ccccc1	i
N#Cc1cc2c(=O)n3ccccc3nc2n(CCCn2ccnc2)c1=N	31.0%
Cc1cc(C(=O)N2CCC(n3cc(-c4ccccn4)nn3)CC2)c(C)o1	i
O=C1c2ccccc2C(=O)C1c1ccncc1	99%
Cc1c(Cl)c([N+](=O)[O-])nn1CCCC(=O)Nc1ccccc1C(F)(F)F	i
COc1ccc(C2CC(=O)C=C(Nc3ccccc3)C2)cc1 (stereo not drawn)	i
Cc1c(Cl)cccc1N=Cc1nc(-c2ccccc2)oc1O	i
COc1ccc(NS(=O)(=O)c2cccc(C(=O)Nc3ccccc3C(=O)O)c2)cc1	i
C=CCOc1nc2c(c(=O)n(Cc3ccc(Br)cc3)c(=O)n2C)n1C	39.0%
COc1cccc(C2C(N3C(=O)c4ccccc4C3=O)C(=O)N2c2ccc(C)c(F)c2)c1 (stereo not drawn)	i
SMILES	ST2 inh
Cc1ccc(NC(=O)COc2ccc([N+](=O)[O-])cc2C)c(Br)c1	i
COc1ccc(Cl)cc1NC(=O)c1cccs1	i
COc1ccccc1OCc1nc(C#N)c(NCc2cccnc2)o1	i
Cc1[nH]nc(-c2ccc(O)c(O)c2O)c1Oc1ccccc1	42%
COc1ccc(OC)c(-c2cc(C(=O)Nc3sc4c(c3C#N)CCC4)no2)c1	i
COc1ccc(Br)cc1/C=C1/SC(N2CCOCC2)=NC1=O	i
CC(C)=CC(=O)N1CCc2c(nc(C)nc2N2CCCC2)C1	i
CC(O)c1nc2ccccc2n1Cc1ccccc1 (stereo not drawn)	36.0%
Cc1nc2ccc(NC(=O)N3CCN(c4ccccc4)CC3)cc2nc1C	i
O=C(NC1CCN(C(=O)c2ccncc2)CC1)C1CC2(CCNCC2)CN1 (stereo not drawn)	i
CC(C)(Oc1ccc(Cl)cc1)C(=O)N1CCN(c2ccc(F)cc2)CC1	i
COc1ccc(C(=O)N2CC[C@H](CO)[C@H](O)C2)c(C)c1	i
CCC(Sc1nc2c(cc1C#N)CCCCC2)C(=O)Nc1cc(C)on1 (stereo not drawn)	30%
CN(C)CCCN1C(=O)C(=O)C(=C(O)c2ccc(S(=O)(=O)N(C)C)cc2)C1c1cccnc1 (stereo not drawn)	i
Cc1ccc(N2NC(=O)/C(=C/c3ccc(Cl)c([N+](=O)[O-])c3)C2=O)cc1C	i
Cc1ccc(C2=N/C(=C\c3cccc([N+](=O)[O-])c3)C(=O)O2)cc1[N+](=O)[O-]	i
O=c1oc2ccc(Br)cc2cc1-c1nnc(-c2ccccc2Br)o1	i
O=C1NC(=Nc2ccccc2Cl)S/C1=C/c1cc2c(cc1Cl)OCO2	31%
Nc1c(C(=O)Nc2ccc(Br)cc2)nnn1Cc1ccc(F)cc1	i
CC1=C(C#N)C(=O)NC(=O)/C1=C\c1ccc(-c2cc(C)c(C)cc2[N+](=O)[O-])o1	34%
CC(C)C(C(=O)NC1CCCCC1)N1C(=O)c2ccccc2C1=O (stereo not drawn)	i
COC(=O)Oc1ccc2sc(=O)oc2c1	i
COc1ccc(C)cc1NC(=O)CNC(=O)c1cn(-c2ccccc2OC)c(=O)c2ccccc12	i
O[C@@H]1CN(Cc2cccn2-c2ccccn2)CC[C@H]1c1ccc2c(c1)OCO2	i
CC1CCCC(NC(=O)c2c[nH]c3ccc(S(=O)(=O)Nc4ccccc4F)cc3c2=O)C1C (stereo not drawn)	i
SMILES	ST2 inh
CCC(C)NC(=O)C1(C)CCC(=O)N1Cc1ccc(OC)cc1OC (stereo not drawn)	i
Cc1nccn1-c1ccccc1CNC(=O)CC1C(=O)NCCN1C(C)C (stereo not drawn)	i
CCC(NC(=O)c1occc1C)c1ccnn1C (stereo not drawn)	i
COc1cc(C(=O)Nc2ccc(Nc3nc(C)cc(Nc4ccccc4)n3)cc2)cc(OC)c1OC	i
CC(=O)C(C)n1c(CN(Cc2ccccc2)Cc2ccccc2)nc2c1c(=O)[nH]c(=O)n2C (stereo not drawn)	i
O=C(CN1C(=O)CNC1=O)NC1CC(=O)N(Cc2cccc(F)c2)C1 (stereo not drawn)	i
Nc1nc(-c2ccc(-c3ccccc3)cc2)cs1	i
COc1cc(C(=O)Nc2sc3c(c2C(=O)OC(C)C)CCCC3)cc(OC)c1OC	i
CSc1nc(O)c(C(c2ccccc2)c2ccccc2)c(=O)[nH]1	i
COc1ccc([N+](=O)[O-])cc1NC(=O)c1cc2cc3ccc(C)cc3nc2s1	46%
Cc1[nH]n(-c2ccccc2)c(=O)c1C(c1ccco1)c1c(C)[nH]n(-c2ccccc2)c1=O	51.0%
COc1ccc(C2=CC(=O)Nc3ccccc3S2)cc1	i
CCOc1ccccc1Nc1ncnc2c1cnn2-c1ccc(C)cc1C	i
c1ccc2c(CN3CCCCC3CCn3ccnc3)ccnc2c1 (stereo not drawn)	i
CC(C)(C)NC(=O)NCCc1nc2cccnc2n1Cc1ccccc1	i
Cn1c(=O)[nH]c(=O)c2c1nc(CN1CCN(Cc3ccccc3)CC1)n2CCCc1ccccc1	i
CC(C)(C)c1ccnc(N[C@H]2CO[C@H]3[C@@H]2OC[C@@H]3NC(=O)COc2ccccc2)n1	i
COCCn1c(CNC(=O)c2ccc(OC)cc2)nc2cccnc21	i
CCCCOc1ccc(S(=O)(=O)N(C)C)cc1	i
COc1ccc(C(=O)Nc2nc(-c3cc4ccccc4oc3=O)cs2)cc1OC	38%
CCOc1ccc(N=C(c2cccc([N+](=O)[O-])c2)N2CCOCC2)cc1	i
CC(C)c1noc([C@@H]2C[C@@H](O)CN2Cc2cc3ccccc3o2)n1	38.0%
CC1C(=O)C(C)C(c2ccccc2O)NC1c1ccccc1O (stereo not drawn)	i
Cc1cc(N2C(=O)c3cccc([N+](=O)[O-])c3C2=O)no1	i
N#C/C(=C\Nc1ccccc1F)c1nc(-c2cc3cc([N+](=O)[O-])ccc3oc2=O)cs1	i
CC(NC(=O)c1cc2ccccc2o1)c1ccccc1 (stereo not drawn)	i
